Assay outcomes as filed in PubChem.
TCR activator: T cell receptor activation. primary human leukocytes, anti-CD3, IL-2 HTRF, 48 h. Potency, µM (highest dose often 9.22 µM), inactives show top-dose activation of IL-2 secretion, usual class: activators. 330,000 tested, under 10 active. AID 504894; also: % of control where 0% means no effect
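Primary human leukocytes were stimulated with a-CD3 beads plus compounds for 48 hr without co-stimulation; secreted IL-2 was quantified by HTRF using a-IL-2-K (europium cryptate) and a-IL-2-d2, excited at 320nm with acceptor emission read at 665nm.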
A549 tox-1: A549 cytotoxicity, counter-screen for Nrf2 inhibitors; A549 ARE-Fluc cells, CellTiter-Fluor viability, 18-24 h; Potency, µM (titrated, usually from 46 µM), for the others: at the top dose activity change, negative = cytotoxicity, actives largely listed as inhibitors; hit rate 0.16% among 390,000; also: potency is read from the fitted curve at half-maximal effect; % is scaled to controls: 0 for no effect and ±100 for the full control effect
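A549 ARE_Fluc cells in 5% FBS OPTI-MEM were exposed to compounds in concentration-response for 18-24 h at 37 deg C. Viability was read by CellTiter-Fluor fluorescence (Ex 405/Em 525) after 30 min, before the luciferase read.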
Nrf2 block: inhibitors of Nrf2 signaling; A549 ARE-Fluc reporter, luciferase luminescence, 18-24 h; Potency, µM (highest dose often 46 µM), for inactives: at the top dose activity change, negative = inhibition, most hits filed as inhibitors; hit rate 2.1% among 360,000; also: potency is read from the fitted curve at half-maximal effect; % is scaled to controls: 0 for no effect and ±100 for the full control effect; nearly all actives have a fitted effect of over 60% in size
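Quantitative HTS in A549 cells stably bearing an antioxidant response element-firefly luciferase construct. Inhibition of Nrf2-driven transcription was scored by luminescence after 18-24 h of compound exposure at 37 °C.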
CCT chaperon mod: cytosolic chaperonin activity modulation; purified chaperonin ATPase assay, HTRF ADP detection, 30 min; activity change, % (concentration not given with the values), hits read low; hit rate 0.3% among 360,000; in the data active = activity change below about -30%; also: % is scaled to controls: 0 for no effect and ±100 for the full control effect
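Enzyme 40 or 20 nM (batch-dependent) in Tris pH 7.4/KCl/MgCl2/DTT; cpd 76 uM single point; ATP 10 uM; 30 min 37 °C; Transcreener ADP HTRF detection, 30 min RT; ratio 665/615.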
Nrf2 ARE act: Nrf2 pathway activation. AREc32 ARE-luciferase reporter (MCF7-derived line), luminescence, 24 h. Potency, µM (titrated, usually from 46.1 µM), for inactives: top-dose activation, usual class: activators. hit rate 0.31% among 410,000. AID 624171; also: potency is read from the fitted curve at half-maximal effect; % of control where 0% means no effect; nearly all actives have a fitted effect of over 65% in size
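Steps: seed AREc32_Fluc cells (1000/well, 5% FBS OPTI-MEM); incubate overnight at 37 deg C; add 23 nL compound; incubate 24 hr; add Steady-Glo; hold 30 min RT; read luminescence.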
AT treatment: candidate therapy for ataxia-telangiectasia. F2112 A-T fibroblasts, KAP-1 phosphorylation AlphaLISA; neocarzinostatin DNA damage 30 min before lysis. Potency, µM (titrated, usually from 57.5 µM), inactives show at the highest dose activation, most hits filed as activators. hit rate 0.19% among 320,000. AID 485349; also: potency is read from the fitted curve at half-maximal effect; % of control where 0% means no effect; nearly all actives have a fitted effect of over 45% in size
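hTERT-immortalized A-T patient fibroblasts (F2112), 500 cells/well in OPTI-MEM, 1% FBS, got compounds for 60 min, then NCS for 30 min at 37C. Lysates were then assayed for phospho-KAP-1 by AlphaLISA (anti-pKAP1 donor, anti-KAP1 acceptor beads), 6 hr at 25C.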
FLuc counter 3: counter-screen for Nrf2 inhibitors: firefly luciferase enzyme inhibition. shares compounds with Nrf2 block. purified firefly luciferase, luminescence inhibition. Potency, µM (titrated, usually from 57.5 µM), for the others: top-dose activity change, negative = inhibition, hits mostly inhibitors. hit rate 4% among 1,400; also: potency is read from the fitted curve at half-maximal effect; % is scaled to controls: 0 for no effect and ±100 for the full control effect; nearly all actives have a fitted effect of over 65% in size
Target sequence (P08659 whole entry, looked up): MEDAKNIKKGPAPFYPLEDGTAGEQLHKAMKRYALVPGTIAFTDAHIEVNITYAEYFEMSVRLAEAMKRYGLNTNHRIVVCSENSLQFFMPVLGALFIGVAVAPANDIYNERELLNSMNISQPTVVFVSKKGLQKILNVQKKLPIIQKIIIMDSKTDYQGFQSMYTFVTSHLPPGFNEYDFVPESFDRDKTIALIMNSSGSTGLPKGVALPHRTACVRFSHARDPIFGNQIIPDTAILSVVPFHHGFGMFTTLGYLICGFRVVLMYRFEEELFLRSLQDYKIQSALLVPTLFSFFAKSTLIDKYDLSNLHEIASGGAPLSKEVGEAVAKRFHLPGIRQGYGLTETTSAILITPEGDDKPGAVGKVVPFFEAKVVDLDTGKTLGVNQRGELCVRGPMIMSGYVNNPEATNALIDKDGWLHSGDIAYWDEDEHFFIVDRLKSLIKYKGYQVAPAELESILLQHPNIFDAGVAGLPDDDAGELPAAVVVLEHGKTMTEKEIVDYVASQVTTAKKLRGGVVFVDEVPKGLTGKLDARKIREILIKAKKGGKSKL
A549 tox-2: toxic to A549 ARE-Fluc cells in Nrf2 counterscreen; A549 ARE-Fluc cells, cytotoxicity counterscreen; Potency, µM (doses to about 46.1 µM), inactives show at the top dose activity change, negative = cytotoxicity, actives largely listed as inhibitors; shares compounds with Nrf2 block; hit rate 2% among 1,400;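 also: potency is read from the fitted curve at half-maximal effect; cells exposed to compounds for 18 to 24 hours; % is scaled to controls: 0 for no effect and ±100 for the full control effect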
Nrf2 ARE inh: confirmation of Nrf2 inhibitors in A549 ARE reporter cells; shares compounds with Nrf2 block; A549 ARE-firefly luciferase reporter, luminescence; Potency, µM (top dose mostly 46.1 µM), inactives show top-dose activity change, negative = inhibition, usual class: inhibitors; hit rate 74% among 1,400; AID 720524; also: potency is read from the fitted curve at half-maximal effect; % is scaled to controls: 0 for no effect and ±100 for the full control effect; nearly all actives have a fitted effect of over 65% in size
* marks the source's active call; other numbers are inactive results; u = inconclusive; x = not tested or not shown; [ ] = another dose, or the depositor's remark. In the library only some 2.6% were active in any assay of this set; here they are far more common. Unless noted, calls follow the shape of the dose curve; as a rule, active = well fitted curve in the direction sought with a large enough effect; inconclusive = small, poorly fitted or top-dose-only effect, or another doubt; inactive = no such curve, though single readings can be large; an effect the other way counts as inactive or inconclusive.

SMILES	TCR activator	A549 tox-1	Nrf2 block	CCT chaperon mod	Nrf2 ARE act	AT treatment	FLuc counter 3	A549 tox-2	Nrf2 ARE inh
Cc1cc(C(=O)OCC(=O)N2CC(=O)Nc3ccccc32)c(C)n1-c1ccc(F)cc1	-3%[46.1 µM]	u	9.2µM*	-5	6%	-13%	-16%	1%	16µM*
O=S(=O)(c1ccccc1C(F)(F)F)N1CCN(c2nc(-c3cccs3)nc3ccccc23)CC1	x	13%	-1%	x	x	x	x	x	x
N=c1ccn(Cc2cccc(F)c2)cc1	-7%	u	2.1µM*	0	0%	35%	5%	-10%	5.8µM*
O=C(NNC(=O)c1cccc(S(=O)(=O)N2CCc3ccccc32)c1)c1ccccc1	20%	-28%	8.2µM*	-1	5%	5%	-19%	-2%	5.2µM*
Oc1ccc(CCNc2ncnc3ccc(Cl)cc23)cc1	-3%	-3%	7.3µM*	-1	0%	1%	-18%	-1%	7.3µM*
Cc1cccc(N=C2NC(=O)/C(=C/C=C/c3ccco3)S2)c1	4%[46.1 µM]	-17%	-3%	-3	u	-2%	x	x	x
O=C(CNC(=O)C1CCCCCC1)OC(C(=O)Nc1cc(C(F)(F)F)ccc1Cl)c1ccccc1 (stereo not given)	x	2%	1%	x	x	x	x	x	x
O=C(Nc1ccc2oc(-c3cccnc3)nc2c1)c1ccc(-c2cccc(OC(F)(F)F)c2)o1	x	-3%	1.5µM*	x	4%	x	-24%	-9%	1.8µM*
CC1CC(C)C[N+](=C2C=C(N3CCCC3)CC(C)(C)C2)C1 (stereo not given)	-7%	u	5.2µM*	-1	0%	-10%	-3%	-28%	x
O=C(c1cc(COc2ccc3ncccc3c2)on1)N1CCCCCC1	-11%	-19%	3.7µM*	1	2%	-2%	u	0%	6.5µM*
Cc1ccc(Nc2nc(Cl)c(C=O)s2)cc1Cl	2%	-12%	11%	0	u	12%	x	x	x
COc1ccc(NS(=O)(=O)c2ccc(OC)c(N(C)S(=O)(=O)c3ccc(Cl)cc3)c2)cc1	-2%	u	7.3µM*	-4	6%	-3%	-10%	u	8.2µM*
C=CC(=O)Nc1ccc(Nc2nc(NC3CCC(N(C)C)CC3)nc3c2ncn3C(C)C)cc1 (stereo not given)	-4%	18µM*	2.6µM*	-1	-3%	-1%	5%	8.2µM*	2.6µM*
N=c1c2c(n(Cc3ccccc3)c3c1CCC3)CCC2	0%	u	1.5µM*	-2	-1%	-5%	-1%	-4%	u
O=C(NCCCNC(=O)c1cc(Cl)ccc1Cl)c1ccccn1	0%	1%	-24%	0	0%	4%	x	x	x
COc1ccc(-c2nc(-n3c(C)c(C(C)=O)c(C(C)=O)c3C)sc2C)cc1	0%	x	u	3	1%	-6%	x	x	x
CS(=O)(=O)/C=C/c1nc(Nc2cc(F)cc(F)c2)c2ncn(CC(F)F)c2n1	x	-1%	7%	x	x	x	x	x	x
CCCCN(C)C(=O)C1CCCN(c2ncnc3onc(C)c23)C1 (stereo not given)	x	-21%	9.2µM*	x	4%	x	-1%	-19%	2.9µM*
C=CCN1CCN(C(=O)c2cc3c(s2)CCCC3)CC1	-3%	4%	18%	-2	1%	0%	x	x	x
CC1(C)CC(N2CCN(c3ccccc3)CC2)=CC(=[N+]2CCCC2)C1	9%	-6%	u	2	0%	2%	2%	-13%	4.6µM*
COc1cccc(NC(=O)c2ccc(-c3nc(COc4ccc(C)cc4)c(C)o3)cc2)c1	x	-1%	5.2µM*	x	3%	x	-12%	-12%	u
COc1ccc(-c2c[n+]3c(n2-c2ccc(C)cc2)CCCCC3)cc1	-4%	-18%	u	0	4%	5%	x	x	x
CCOc1ccc(/C=C/c2nc(C#N)c(N(C)C)o2)cc1	x	4%	u	x	11%	x	x	x	x
O=C(Cc1nnc(-c2nc3ccccc3[nH]2)o1)Nc1cc(C(F)(F)F)ccc1Cl	x	-2%	18%	x	x	x	x	x	x
CCCCOc1ccccc1NC(=O)c1scc2c1OCCO2	5%	1%	5.2µM*	0	6%	15%	-14%	4%	6%
SMILES	TCR activator	A549 tox-1	Nrf2 block	CCT chaperon mod	Nrf2 ARE act	AT treatment	FLuc counter 3	A549 tox-2	Nrf2 ARE inh
Cc1ccc(S(=O)(=O)n2nc(OC(=O)c3ccccc3C)cc2N)cc1	4%	4%	5.8µM*	2	0%	-2%	-13%	0%	2.3µM*
O=C(c1cc(COc2ccc3ncccc3c2)on1)N1CCCC1	-17%	3%	4.1µM*	1	6%	8%	u	-3%	u
COc1ccc(-c2sc3cc(OC)c(OC)cc3c2C#CC2(O)CCCCC2)cc1	6%	0%	-20%	1	-1%	u	x	x	x
CCC(NC(=O)c1ccccc1NC(=O)c1ccco1)C(=O)NNC(=O)c1ccncc1 (stereo not given)	-2%	-5%	3%	-2	0%	35%	x	x	x
CC1Cc2cc(S(=O)(=O)NCc3ccc(F)cc3)ccc2N1C(=O)C1CCC1 (stereo not given)	x	4%	x	x	0%	x	x	x	x
O=C(Nc1ccccc1F)Nc1ccccc1N1CCCCC1	0%	u	5.8µM*	2	5%	2%	-13%	-2%	u
CC1(CCc2ccccc2)NC(=O)N(CC(=O)Nc2ccccc2)C1=O (stereo not given)	2%	-6%	-10%	0	2%	8%	x	x	x
CC(=O)C12OC(C)(C)OC1CC1C3CCC4=CC(=O)C=CC4(C)C3(F)C(O)CC12C (stereo not given)	-6%	13%	0.0082µM*	-4	3%	x	0%	-12%	0.0065µM*
CCOc1cc(Cl)c(S(=O)(=O)n2cc(C)nc2CC)cc1Cl	x	-8%	8.2µM*	x	0%	x	3%	0%	8.2µM*
COc1cccc(C(=O)Nc2c(C(=O)NC(C)(C)C)oc3ccccc23)c1	x	6%	u	x	0%	x	1%	-14%	-16%
